# Test results: PubChem BioAssay (EPA / NIEHS)
# “And” between values parts separate entries of the source, which are not always exact repeats. Equal values may be shown once. More than one record can exist for a structure, and the calls need not agree. The source made the active and inactive calls. The calls were made as follows: active = hit-call score of the fitted dose curve at least 0.9, where 1 is the maximum; inactive = score below 0.9.
# Read-out: not listed separately
# Test: BSK_LPS_PGE2: BioMAP Diversity Plus: LPS Assay for Prostaglandin E2 (PGE2) Biomarker Activity (AID 2283082);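 as to AC50: secreted prostaglandin E2 measured by ELISA in LPS-stimulated co-culture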
# Details: primary human HUVEC with PBMC; actives raise or lower the signal
# How it was run: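 Compounds were added to the LPS co-culture of endothelium and PBMC, and PGE2 was measured by ELISA after 24 h. Responses in either direction were fitted with DMSO as baseline.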
Compound,AC50,outcome
CNC(=S)S,8.25 µM (active),
CCNc1nc(Cl)nc(NCC)n1,,inactive
COC(=O)C(C)Oc1ccc(Oc2ccc(Cl)cc2Cl)cc1 (stereo unspecified),11.4 µM (active) and 12 µM (active) and 23.5 µM (active),
CCCN(CCC)c1c([N+](=O)[O-])cc(S(N)(=O)=O)cc1[N+](=O)[O-],34.7 µM (active),inactive
CCOC(=O)CC(SP(=S)(OC)OC)C(=O)OCC (stereo unspecified),,inactive
Cc1ccc(-c2c(Cl)nc(C#N)n2S(=O)(=O)N(C)C)cc1,30 µM (active),
Oc1ccccc1-c1ccccc1,4.65 µM (active),
CO/C=C(/C(=O)OC)c1ccccc1Oc1cc(Oc2ccccc2C#N)ncn1,9.64 µM (active),inactive
COc1cnc(OC)n2nc(NS(=O)(=O)c3c(OCC(F)F)cccc3C(F)(F)F)nc12,,inactive
CCc1nn(C)c(C(=O)NCc2ccc(C(C)(C)C)cc2)c1Cl,3.97 µM (active),
N#CC(CCc1ccc(Cl)cc1)(Cn1cncn1)c1ccccc1 (stereo unspecified),3.75 µM (active),
O=C(O)COc1nc(Cl)c(Cl)cc1Cl,,inactive
C=CCC1=C(C)C(OC(=O)C2C(C=C(C)C)C2(C)C)CC1=O (stereo unspecified),33.7 µM (active) and 5.54 µM (active),inactive
N#Cc1cc(Br)c(O)c(Br)c1,,inactive
O=C(O)c1nc(Cl)ccc1Cl,,inactive
C#CCOS(=O)OC1CCCCC1Oc1ccc(C(C)(C)C)cc1 (stereo unspecified),,inactive
COC(=O)c1ccccc1C(=O)OC,,inactive
COc1nc(NC(C)C)nc(NC(C)C)n1,,inactive
CC1=C(C(=O)Nc2ccccc2)SCCO1,8.8 µM (active),
COP(=S)(OC)Oc1nc(Cl)c(Cl)cc1Cl,26.7 µM (active),
CN(C)C(=S)SSC(=S)N(C)C,4.51 µM (active),
CNC(=O)ON=CC(C)(C)SC,2.13 µM (active),
COC(=O)C=C(C)OP(=O)(OC)OC,0.37 µM (active),
O=C(Nc1ccccc1)Nc1ccnc(Cl)c1,6.08 µM (active),
CCCCNC(=O)OCC#CI,36 µM (active),inactive
CCOc1cc(Oc2ccc(C(F)(F)F)cc2Cl)ccc1[N+](=O)[O-],,inactive

# Read-out: Macrophage colony-stimulating factor (MCSF), CSF1 (gene 1435)
# Test: BSK_LPS_MCSF: BioMAP Diversity Plus: LPS Assay for Macrophage colony-stimulating factor (MCSF) Biomarker Activity (AID 2283083)
# Details: primary human HUVEC with PBMC; actives raise or lower the signal
# How it was run: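 HUVEC + PBMC co-culture (human primary), 24 h post-dose; M-CSF by ELISA; gain/loss of signal fitted bidirectionally vs DMSO baseline.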
Compound,AC50,outcome
CNC(=S)S,9.92 µM (active),
CCNc1nc(Cl)nc(NCC)n1,,inactive
COC(=O)C(C)Oc1ccc(Oc2ccc(Cl)cc2Cl)cc1 (stereo unspecified),,inactive
CCCN(CCC)c1c([N+](=O)[O-])cc(S(N)(=O)=O)cc1[N+](=O)[O-],32.3 µM (active) [middle of 4 runs],
CCOC(=O)CC(SP(=S)(OC)OC)C(=O)OCC (stereo unspecified),,inactive
Cc1ccc(-c2c(Cl)nc(C#N)n2S(=O)(=O)N(C)C)cc1,31.5 µM (active),
Oc1ccccc1-c1ccccc1,,inactive
CO/C=C(/C(=O)OC)c1ccccc1Oc1cc(Oc2ccccc2C#N)ncn1,24.5 µM (active) [middle of 4 runs],
COc1cnc(OC)n2nc(NS(=O)(=O)c3c(OCC(F)F)cccc3C(F)(F)F)nc12,,inactive
CCc1nn(C)c(C(=O)NCc2ccc(C(C)(C)C)cc2)c1Cl,13.4 µM (active),
N#CC(CCc1ccc(Cl)cc1)(Cn1cncn1)c1ccccc1 (stereo unspecified),,inactive
O=C(O)COc1nc(Cl)c(Cl)cc1Cl,,inactive
C=CCC1=C(C)C(OC(=O)C2C(C=C(C)C)C2(C)C)CC1=O (stereo unspecified),24.4 µM (active) [middle of 4 runs],
N#Cc1cc(Br)c(O)c(Br)c1,4.08 µM (active),
O=C(O)c1nc(Cl)ccc1Cl,,inactive
C#CCOS(=O)OC1CCCCC1Oc1ccc(C(C)(C)C)cc1 (stereo unspecified),15.8 µM (active),
COC(=O)c1ccccc1C(=O)OC,,inactive
COc1nc(NC(C)C)nc(NC(C)C)n1,,inactive
CC1=C(C(=O)Nc2ccccc2)SCCO1,,inactive
COP(=S)(OC)Oc1nc(Cl)c(Cl)cc1Cl,,inactive
CN(C)C(=S)SSC(=S)N(C)C,14.8 µM (active),
CNC(=O)ON=CC(C)(C)SC,,inactive
COC(=O)C=C(C)OP(=O)(OC)OC,,inactive
O=C(Nc1ccccc1)Nc1ccnc(Cl)c1,,inactive
CCCCNC(=O)OCC#CI,20 µM (active) and 17.1 µM (active),
CCOc1cc(Oc2ccc(C(F)(F)F)cc2Cl)ccc1[N+](=O)[O-],5.45 µM (active),
